Test systems include NCI-H322M lung; HOP-92 NSCLC; NCI-H522 lung; COLO 205 colon; MDA-MB-231 breast; LOX IMVI melanoma; MOLT-4 leukemia; SR leukemia; IGROV1 ovarian; T-47D breast; SW-620 colon; HCT-116 colon; HCC-2998 colon; KM12 colon; NCI-H23 lung; A498 renal; MDA-MB-435 melanoma; RPMI-8226 leukemia; HS 578T breast; PC-3 prostate.
Holding throughout (experiment): NCI-60 one-dose screen, 48 h (100 = growth as untreated, 0 = no growth, -100 = all killed)
Common to all, as to settings: 10 µM

Compounds without any hit were thinned out: in the full panel of roughly 83,000, 20% have a hit.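 Results are percent growth after 48 hours of single-concentration exposure. 100 means growth as in untreated cells, lower positive values show inhibition; negative values down to -100 show cell death.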 A number with no mark means an inactive call. Calls of active or inactive are those of the source. How the source made its calls: active means growth percent below 10; inactive means the rest.

On to `CC12OOC(C)(OO1)C2CCC(=O)NCCCNc1ccnc2cc(Cl)ccc12` (stereo not given), for which the growth is 97.1% with NCI-H322M lung; 4.9% (active) in the experiment with HOP-92 NSCLC; -77.8% (active) in the experiment on NCI-H522 lung; -62.6% (active) in the experiment on COLO 205 colon; 82.7% with MDA-MB-231 breast; -92.8% (active) in the experiment with LOX IMVI melanoma. The growth is 34.6% in the experiment with MOLT-4 leukemia; -36.1% (active) in the experiment on SR leukemia; 67.1% in the experiment with IGROV1 ovarian; 40% with T-47D breast; 18.9% with SW-620 colon; 3.56% (active) with HCT-116 colon. Moreover, the values for the growth in the experiment with HCC-2998 colon and in the experiment with KM12 colon were 106% and 86.4%, respectively.

As to `CC12CCC3(CCC(=O)NCCCNc4ccnc5cc(Cl)ccc45)[C@@](C)(OO[C@]3(C)O1)O2`, the growth is -43.6% (active) in the experiment with NCI-H23 lung; 3.32% (active) with HOP-92 NSCLC; -50.4% (active) in the experiment on NCI-H522 lung; 36.7% with COLO 205 colon; -23.4% (active) in the experiment on MDA-MB-231 breast; -78.1% (active) in the experiment with LOX IMVI melanoma. Moreover, the growth with A498 renal is 85.3%; in the experiment on MOLT-4 leukemia, 7.04% (active); in the experiment on SR leukemia it was 2.39% (active); in the experiment with IGROV1 ovarian, -23.3% (active); in the experiment with MDA-MB-435 melanoma, 18.3%; in the experiment on SW-620 colon, 28.9%. The growth in the experiment on HCT-116 colon was 9.58% (active); in the experiment with HCC-2998 colon, 22.8%.

For `COc1ccc2cc([C@H](C)C(=O)[Se]CCC#N)ccc2c1`, the growth in the experiment with NCI-H322M lung was -21.6% (active); in the experiment with HOP-92 NSCLC, -82.1% (active); in the experiment with NCI-H522 lung, -95.6% (active); with MDA-MB-231 breast, -59.9% (active); in the experiment on LOX IMVI melanoma it was -66.6% (active); in the experiment on A498 renal it was -71.1% (active). The growth in the experiment on MOLT-4 leukemia is 5.75% (active); in the experiment with SR leukemia it was 0.13% (active); in the experiment on RPMI-8226 leukemia, -17.8% (active); with HS 578T breast it was -10.2% (active); in the experiment with MDA-MB-435 melanoma, -69.7% (active); with SW-620 colon, -22.9% (active). For the same compound, the growth is -62% (active) with HCT-116 colon, 10.1% with HCC-2998 colon and 5.84% (active) in the experiment on KM12 colon.

Consider `O=C(/C=C/c1ccc(Cl)cc1Cl)c1nc2ccccc2n1Cc1ccc(Br)cc1`, for which the growth with NCI-H322M lung is 84.4%; with HOP-92 NSCLC, 65.8%; in the experiment on NCI-H522 lung, 88.2%; with COLO 205 colon, 100%; in the experiment with PC-3 prostate, 67.1%; in the experiment with MOLT-4 leukemia, 15.4%. For the same compound, the growth with SR leukemia is 14.4%; in the experiment on IGROV1 ovarian, 68.4%; with T-47D breast, 44.4%; with MDA-MB-435 melanoma it was 79.2%; in the experiment on HCT-116 colon, 25.8%; in the experiment with HCC-2998 colon, 70.4%. Moreover, the growth in the experiment with KM12 colon was 82.7%.

With `C=CCN=C([Se])NC(=O)c1ccc2c(c1)OCO2`, the growth in the experiment with NCI-H322M lung is 14.8%; with HOP-92 NSCLC, 151%; in the experiment with NCI-H522 lung it was 105%; in the experiment with MDA-MB-231 breast, 103%; in the experiment on LOX IMVI melanoma it was 104%; in the experiment with A498 renal, 82.5%. For the same compound, the growth with MOLT-4 leukemia is 107%; in the experiment with SR leukemia it was 93.1%; with RPMI-8226 leukemia it was 105%; with T-47D breast, 96.6%; in the experiment with SW-620 colon, 111%; with HCC-2998 colon, 92.4%.

Regarding `CC[C@]12C=CCN3CC[C@@]4(c5ccc(OC)cc5N(C)[C@H]4[C@@](O)(C(=O)OC)[C@@H]1OC(=O)CCC[P+](c1ccc(C)cc1)(c1ccc(C)cc1)c1ccc(C)cc1)[C@@H]32`, the growth in the experiment on NCI-H23 lung was -90.7% (active); in the experiment with NCI-H322M lung, -98.4% (active); with MDA-MB-231 breast it was -94.9% (active); with PC-3 prostate, -83.3% (active); with LOX IMVI melanoma, -89.3% (active); in the experiment on A498 renal it was -88.6% (active). Moreover, the growth in the experiment with MOLT-4 leukemia is -45.1% (active); with SR leukemia, 5.74% (active); with IGROV1 ovarian it was -89.5% (active); in the experiment on T-47D breast, -78.4% (active); with SW-620 colon it was -85.2% (active).

For `O=C(/C=C/c1ccco1)c1nc2ccccc2n1Cc1ccc(Br)cc1`, the growth is 27.4% in the experiment on NCI-H23 lung; 3.99% (active) in the experiment on HOP-92 NSCLC; 4.59% (active) in the experiment on NCI-H522 lung; 69.7% with COLO 205 colon; 3.6% (active) in the experiment on MOLT-4 leukemia; 4.72% (active) in the experiment with SR leukemia. Besides, the growth in the experiment with RPMI-8226 leukemia was -5.78% (active); in the experiment with T-47D breast, 4.25% (active).

Regarding `COC(=O)c1ccc(-n2cc(CCCN(CCNc3ccnc4cc(Cl)ccc34)C(=O)CCC(=O)O[C@@H]3O[C@@H]4OC5(C)CC[C@H]6[C@H](C)CC[C@@H]([C@H]3C)[C@@]46OO5)nn2)cc1`, the growth was 40.4% with NCI-H23 lung; 18.6% in the experiment on HOP-92 NSCLC; 7.38% (active) in the experiment on NCI-H522 lung; 14.8% in the experiment with COLO 205 colon; 62.8% in the experiment with MDA-MB-231 breast; 8.12% (active) in the experiment with LOX IMVI melanoma. Further, the growth was 100% in the experiment with A498 renal; -13.5% (active) in the experiment on MOLT-4 leukemia; -10% (active) in the experiment on SR leukemia; 19.7% in the experiment with RPMI-8226 leukemia; 40.4% in the experiment on IGROV1 ovarian; 49.6% with HS 578T breast. For the same compound, the figures for the growth in the experiment with SW-620 colon and in the experiment on KM12 colon were 31.6% and 32.6%, respectively.

On to `CC(=C\C(=O)Oc1ccc2c3c1OC1C(O)CCC4(O)C(C2)N(CC2CCC2)CCC314)/C=C1\CCCc2ccccc21` (stereo not given), for which the growth in the experiment on NCI-H322M lung is 69.9%; in the experiment with HOP-92 NSCLC, 34.2%; in the experiment on NCI-H522 lung it was 47.2%; in the experiment with COLO 205 colon it was 39.4%; with MDA-MB-231 breast, 75.3%; with LOX IMVI melanoma, 5.47% (active). Also, the growth was 31.1% in the experiment with MOLT-4 leukemia; 67.1% in the experiment with IGROV1 ovarian; 28.4% in the experiment with SW-620 colon; 31.2% in the experiment on HCC-2998 colon; 40.5% in the experiment with KM12 colon.

For `C[C@H]1[C@H](OC(=O)CCC(=O)Nc2cnccn2)O[C@@H]2OC3(C)CC[C@H]4[C@H](C)CC[C@@H]1[C@@]24OO3`, the growth is 77.4% with NCI-H322M lung; 51.8% in the experiment with HOP-92 NSCLC; 83.7% in the experiment with MDA-MB-231 breast; -72.9% (active) in the experiment with LOX IMVI melanoma; 101% in the experiment with A498 renal; 27.6% with MOLT-4 leukemia. Moreover, the growth was 4.95% (active) in the experiment with SR leukemia and 21.8% in the experiment on SW-620 colon.
